# The campaign covered roughly 2,100 compounds. About 1,400 (67%) were called active. How the calls were made is not given here. The set was probably picked from earlier hits. Some of the results follow. Results with a measured potency or affinity are listed apart.
# Test: non-covalent RecA intein splicing inhibitors, dose response, biochemical, cell-free, fluorescence, secondary screen (AID 449750)
# Settings: series mostly up to 38 µM
row,Compound,outcome
1,COCCn1c(N)c(C(=O)NCc2cccs2)c2nc3ccccc3nc21,inactive
2,CC1=NN(Cc2ccccc2)C(=O)/C1=C\c1ccc(N(C)C)cc1,inactive
3,Cc1ccccc1NC1=C/C(=N\S(=O)(=O)c2cccs2)c2ccccc2C1=O,inactive
4,Oc1ccc(N=Cc2ccc(-c3cccs3)s2)cc1,inactive
